# Results: ChEMBL document CHEMBL2218924, “A broad activity screen in support of a chemogenomic map for kinase signalling research and drug discovery” (Biochem J, 2013)
# Key:
# [1] = molecular target: T1, Ephrin type-B receptor 1 (Homo sapiens) (UniProt P54762); conditions: at 10 µM
# T1 sequence (whole entry): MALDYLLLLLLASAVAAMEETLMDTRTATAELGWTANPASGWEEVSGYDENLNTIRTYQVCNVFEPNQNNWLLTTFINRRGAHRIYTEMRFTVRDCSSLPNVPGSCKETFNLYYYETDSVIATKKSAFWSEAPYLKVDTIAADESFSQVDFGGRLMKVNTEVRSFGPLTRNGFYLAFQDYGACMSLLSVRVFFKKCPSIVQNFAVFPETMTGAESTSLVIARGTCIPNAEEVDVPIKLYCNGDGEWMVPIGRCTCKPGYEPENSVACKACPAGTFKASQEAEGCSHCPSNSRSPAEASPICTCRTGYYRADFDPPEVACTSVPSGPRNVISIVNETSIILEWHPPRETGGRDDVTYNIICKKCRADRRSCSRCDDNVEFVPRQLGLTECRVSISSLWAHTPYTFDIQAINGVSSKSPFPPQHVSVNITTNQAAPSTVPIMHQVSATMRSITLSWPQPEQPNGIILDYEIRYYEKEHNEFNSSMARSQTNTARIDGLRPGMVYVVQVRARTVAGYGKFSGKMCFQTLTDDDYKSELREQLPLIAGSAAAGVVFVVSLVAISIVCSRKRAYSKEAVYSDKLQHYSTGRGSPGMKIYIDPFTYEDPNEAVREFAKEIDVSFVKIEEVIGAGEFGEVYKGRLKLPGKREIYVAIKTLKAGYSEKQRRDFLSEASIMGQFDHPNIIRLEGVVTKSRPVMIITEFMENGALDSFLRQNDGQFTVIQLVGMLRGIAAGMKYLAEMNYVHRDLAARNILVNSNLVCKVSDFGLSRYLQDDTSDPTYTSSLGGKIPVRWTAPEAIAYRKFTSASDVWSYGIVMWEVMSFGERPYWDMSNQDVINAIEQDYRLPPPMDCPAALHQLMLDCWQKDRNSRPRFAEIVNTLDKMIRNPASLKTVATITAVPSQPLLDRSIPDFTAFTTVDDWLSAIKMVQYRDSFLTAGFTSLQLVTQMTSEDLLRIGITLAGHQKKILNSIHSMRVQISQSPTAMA
# [2] = molecular target: T2, Ephrin type-B receptor 2 (Homo sapiens) (UniProt P29323); conditions: at 1 µM
# T2 sequence (whole entry): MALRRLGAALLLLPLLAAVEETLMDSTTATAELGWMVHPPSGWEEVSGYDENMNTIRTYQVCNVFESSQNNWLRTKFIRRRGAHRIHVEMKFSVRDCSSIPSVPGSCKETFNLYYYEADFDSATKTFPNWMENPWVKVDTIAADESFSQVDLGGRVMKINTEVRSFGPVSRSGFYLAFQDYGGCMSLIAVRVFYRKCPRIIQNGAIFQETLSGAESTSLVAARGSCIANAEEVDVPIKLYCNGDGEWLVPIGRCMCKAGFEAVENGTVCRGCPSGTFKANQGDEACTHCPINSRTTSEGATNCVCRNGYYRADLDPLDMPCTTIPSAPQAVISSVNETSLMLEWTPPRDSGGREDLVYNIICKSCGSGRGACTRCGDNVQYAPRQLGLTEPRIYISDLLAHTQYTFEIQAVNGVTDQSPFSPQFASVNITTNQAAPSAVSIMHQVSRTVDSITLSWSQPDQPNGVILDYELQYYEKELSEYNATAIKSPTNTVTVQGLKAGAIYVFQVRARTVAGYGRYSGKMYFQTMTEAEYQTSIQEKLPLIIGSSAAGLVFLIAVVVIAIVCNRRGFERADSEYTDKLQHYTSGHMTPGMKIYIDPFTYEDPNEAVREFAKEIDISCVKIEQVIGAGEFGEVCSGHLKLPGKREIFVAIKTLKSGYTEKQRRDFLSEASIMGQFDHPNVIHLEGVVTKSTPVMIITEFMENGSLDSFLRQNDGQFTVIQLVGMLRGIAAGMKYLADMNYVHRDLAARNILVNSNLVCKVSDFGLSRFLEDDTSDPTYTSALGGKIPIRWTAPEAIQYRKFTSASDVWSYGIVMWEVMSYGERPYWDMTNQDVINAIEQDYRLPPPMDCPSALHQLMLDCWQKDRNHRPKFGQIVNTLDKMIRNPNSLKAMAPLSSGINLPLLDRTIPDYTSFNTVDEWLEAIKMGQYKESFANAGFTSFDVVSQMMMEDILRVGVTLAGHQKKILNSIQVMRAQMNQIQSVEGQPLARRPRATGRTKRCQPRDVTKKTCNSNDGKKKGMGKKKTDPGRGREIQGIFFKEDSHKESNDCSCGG
# [3] = molecular target: T2, Ephrin type-B receptor 2 (Homo sapiens); conditions: at 10 µM
# [4] = molecular target: T3, Ephrin type-B receptor 3 (Homo sapiens) (UniProt P54753); conditions: at 1 µM
# T3 sequence (whole entry): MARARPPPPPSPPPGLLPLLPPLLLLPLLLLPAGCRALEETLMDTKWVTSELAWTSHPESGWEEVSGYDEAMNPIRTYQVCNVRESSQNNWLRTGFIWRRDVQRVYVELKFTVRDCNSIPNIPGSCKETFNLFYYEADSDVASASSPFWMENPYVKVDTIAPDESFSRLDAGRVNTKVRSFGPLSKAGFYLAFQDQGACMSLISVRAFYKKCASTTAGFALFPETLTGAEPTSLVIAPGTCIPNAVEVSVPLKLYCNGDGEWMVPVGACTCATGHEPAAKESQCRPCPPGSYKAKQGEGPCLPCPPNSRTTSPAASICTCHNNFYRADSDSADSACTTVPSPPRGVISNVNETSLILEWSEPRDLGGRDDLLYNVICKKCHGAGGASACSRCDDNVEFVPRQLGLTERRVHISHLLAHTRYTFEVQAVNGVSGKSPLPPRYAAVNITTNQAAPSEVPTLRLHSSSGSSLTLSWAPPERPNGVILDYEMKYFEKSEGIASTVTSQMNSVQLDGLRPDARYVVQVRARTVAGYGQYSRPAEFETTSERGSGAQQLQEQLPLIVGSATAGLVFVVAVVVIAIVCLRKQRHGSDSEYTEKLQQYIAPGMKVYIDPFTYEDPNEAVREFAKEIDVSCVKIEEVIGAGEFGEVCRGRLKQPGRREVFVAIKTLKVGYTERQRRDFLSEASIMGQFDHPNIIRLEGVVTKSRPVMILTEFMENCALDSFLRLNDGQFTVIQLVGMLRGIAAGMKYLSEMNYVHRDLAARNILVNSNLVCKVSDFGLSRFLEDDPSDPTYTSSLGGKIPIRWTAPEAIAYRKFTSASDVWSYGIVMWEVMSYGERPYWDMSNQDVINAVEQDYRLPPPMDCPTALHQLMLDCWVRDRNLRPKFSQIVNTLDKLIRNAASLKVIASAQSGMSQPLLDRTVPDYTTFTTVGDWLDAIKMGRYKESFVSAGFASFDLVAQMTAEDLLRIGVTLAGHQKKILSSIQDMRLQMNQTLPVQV
# [5] = molecular target: T3, Ephrin type-B receptor 3 (Homo sapiens); conditions: at 10 µM
# [6] = molecular target: T4, Ephrin type-B receptor 4 (Homo sapiens) (UniProt P54760); conditions: at 1 µM
# T4 sequence (whole entry): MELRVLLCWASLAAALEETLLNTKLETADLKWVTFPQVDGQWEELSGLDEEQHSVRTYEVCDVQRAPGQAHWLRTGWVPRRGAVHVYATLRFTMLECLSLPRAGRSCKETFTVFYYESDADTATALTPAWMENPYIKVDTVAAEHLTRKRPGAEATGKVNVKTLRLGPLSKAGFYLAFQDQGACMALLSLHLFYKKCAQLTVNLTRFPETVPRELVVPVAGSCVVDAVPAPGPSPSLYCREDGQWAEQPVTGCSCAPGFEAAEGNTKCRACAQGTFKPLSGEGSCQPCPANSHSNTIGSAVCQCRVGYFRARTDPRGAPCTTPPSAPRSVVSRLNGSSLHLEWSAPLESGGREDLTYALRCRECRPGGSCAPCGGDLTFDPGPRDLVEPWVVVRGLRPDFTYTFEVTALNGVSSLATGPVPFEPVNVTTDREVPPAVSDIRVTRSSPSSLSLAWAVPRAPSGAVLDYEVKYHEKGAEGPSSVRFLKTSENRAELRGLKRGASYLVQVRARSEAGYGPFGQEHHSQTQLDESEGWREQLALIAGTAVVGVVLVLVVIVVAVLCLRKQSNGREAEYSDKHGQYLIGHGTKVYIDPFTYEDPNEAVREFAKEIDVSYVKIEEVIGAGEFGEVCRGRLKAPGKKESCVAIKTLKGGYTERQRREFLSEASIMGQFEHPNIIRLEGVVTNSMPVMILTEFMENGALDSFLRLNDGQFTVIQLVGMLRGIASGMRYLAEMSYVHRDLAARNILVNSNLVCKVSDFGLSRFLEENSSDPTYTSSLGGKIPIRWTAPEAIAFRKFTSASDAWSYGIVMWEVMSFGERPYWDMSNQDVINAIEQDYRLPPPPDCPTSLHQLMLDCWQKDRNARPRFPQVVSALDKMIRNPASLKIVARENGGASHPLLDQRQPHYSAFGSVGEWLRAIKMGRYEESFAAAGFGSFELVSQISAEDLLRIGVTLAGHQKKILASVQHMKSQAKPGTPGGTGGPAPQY
# [7] = molecular target: T4, Ephrin type-B receptor 4 (Homo sapiens); conditions: at 10 µM
# [8] = molecular target: Receptor tyrosine-protein kinase erbB-4 (Homo sapiens) (UniProt Q15303); conditions: at 1 µM
# [9] = molecular target: Receptor tyrosine-protein kinase erbB-4 (Homo sapiens) (UniProt Q15303); conditions: at 10 µM
# [10] = molecular target: Focal adhesion kinase 1 (Homo sapiens) (UniProt Q05397); conditions: at 1 µM
# Sequence of Focal adhesion kinase 1 (Homo sapiens) (Q05397 2-1052 limits assumed): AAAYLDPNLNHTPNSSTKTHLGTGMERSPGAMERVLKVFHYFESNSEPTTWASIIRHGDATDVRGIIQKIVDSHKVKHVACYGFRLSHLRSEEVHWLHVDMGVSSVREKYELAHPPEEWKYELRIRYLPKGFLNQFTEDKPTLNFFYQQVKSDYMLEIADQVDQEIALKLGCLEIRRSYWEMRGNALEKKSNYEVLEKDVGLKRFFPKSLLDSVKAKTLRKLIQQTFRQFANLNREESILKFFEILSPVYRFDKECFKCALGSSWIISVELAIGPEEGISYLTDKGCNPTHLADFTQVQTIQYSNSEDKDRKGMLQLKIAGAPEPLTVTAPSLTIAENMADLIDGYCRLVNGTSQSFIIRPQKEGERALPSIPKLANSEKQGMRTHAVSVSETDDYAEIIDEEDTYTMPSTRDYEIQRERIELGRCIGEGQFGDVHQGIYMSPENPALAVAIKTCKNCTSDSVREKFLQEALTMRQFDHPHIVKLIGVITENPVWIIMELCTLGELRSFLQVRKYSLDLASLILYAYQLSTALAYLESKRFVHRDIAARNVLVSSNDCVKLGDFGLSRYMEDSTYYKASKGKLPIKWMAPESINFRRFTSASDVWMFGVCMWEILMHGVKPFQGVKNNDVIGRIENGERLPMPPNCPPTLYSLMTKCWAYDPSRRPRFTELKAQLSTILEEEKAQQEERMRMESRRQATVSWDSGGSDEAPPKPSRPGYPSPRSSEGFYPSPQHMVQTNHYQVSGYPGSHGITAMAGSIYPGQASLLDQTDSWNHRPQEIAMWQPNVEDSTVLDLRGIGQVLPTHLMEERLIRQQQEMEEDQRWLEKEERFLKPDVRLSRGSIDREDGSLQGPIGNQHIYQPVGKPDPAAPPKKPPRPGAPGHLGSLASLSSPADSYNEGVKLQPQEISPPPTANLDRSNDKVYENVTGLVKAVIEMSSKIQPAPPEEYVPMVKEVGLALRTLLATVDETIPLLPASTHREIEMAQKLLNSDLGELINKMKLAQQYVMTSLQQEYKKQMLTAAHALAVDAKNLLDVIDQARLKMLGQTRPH
# Sequence of Receptor tyrosine-protein kinase erbB-4 (Homo sapiens) (Q15303 whole entry): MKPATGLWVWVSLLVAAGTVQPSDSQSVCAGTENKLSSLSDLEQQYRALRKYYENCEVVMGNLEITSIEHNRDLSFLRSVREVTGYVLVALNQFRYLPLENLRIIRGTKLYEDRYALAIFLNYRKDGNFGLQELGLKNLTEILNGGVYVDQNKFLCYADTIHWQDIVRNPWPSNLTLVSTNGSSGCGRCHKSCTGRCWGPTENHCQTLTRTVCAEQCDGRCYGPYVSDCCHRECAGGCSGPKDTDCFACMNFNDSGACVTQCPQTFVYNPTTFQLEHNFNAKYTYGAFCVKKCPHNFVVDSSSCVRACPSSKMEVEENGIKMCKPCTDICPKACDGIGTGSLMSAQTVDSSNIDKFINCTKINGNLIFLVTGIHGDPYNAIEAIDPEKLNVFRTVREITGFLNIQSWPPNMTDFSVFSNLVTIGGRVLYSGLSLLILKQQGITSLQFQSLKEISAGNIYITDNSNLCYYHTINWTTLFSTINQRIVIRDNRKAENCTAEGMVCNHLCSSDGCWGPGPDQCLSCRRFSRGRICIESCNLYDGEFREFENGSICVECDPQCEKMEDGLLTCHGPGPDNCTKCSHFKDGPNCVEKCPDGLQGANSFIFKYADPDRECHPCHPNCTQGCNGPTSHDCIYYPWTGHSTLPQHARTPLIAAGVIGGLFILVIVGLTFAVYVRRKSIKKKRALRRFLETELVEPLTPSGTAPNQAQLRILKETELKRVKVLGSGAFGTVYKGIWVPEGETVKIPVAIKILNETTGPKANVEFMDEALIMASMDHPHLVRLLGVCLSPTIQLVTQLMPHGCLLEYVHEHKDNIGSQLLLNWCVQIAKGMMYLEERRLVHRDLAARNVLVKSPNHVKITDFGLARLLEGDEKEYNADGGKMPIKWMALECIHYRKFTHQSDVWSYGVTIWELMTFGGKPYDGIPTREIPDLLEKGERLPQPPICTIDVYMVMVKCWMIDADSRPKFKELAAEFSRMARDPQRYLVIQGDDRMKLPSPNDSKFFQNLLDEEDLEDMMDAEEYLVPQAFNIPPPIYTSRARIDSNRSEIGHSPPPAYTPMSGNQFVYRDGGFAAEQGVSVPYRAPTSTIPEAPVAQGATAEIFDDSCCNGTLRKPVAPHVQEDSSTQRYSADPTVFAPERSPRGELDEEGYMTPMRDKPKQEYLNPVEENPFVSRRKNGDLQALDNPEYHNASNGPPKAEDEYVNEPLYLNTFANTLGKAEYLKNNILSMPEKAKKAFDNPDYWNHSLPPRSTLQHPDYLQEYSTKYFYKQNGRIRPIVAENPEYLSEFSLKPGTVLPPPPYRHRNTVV
smiles,measurement,setting,value
O=C1NC(=O)/C(=C/c2ccc3c(c2)OC(F)(F)O3)S1,residual activity,[1],106%
same,residual activity,[2],108%
same,residual activity,[3],110%
same,residual activity,[4],125% (inactive)
same,residual activity,[5],109%
same,residual activity,[6],118%
same,residual activity,[7],121%
same,residual activity,[8],98%
same,residual activity,[9],101%
same,residual activity,[10],112%
